# Source: PubChem BioAssay (Tox21)
# Inconclusive results are not listed. The source made the active and inactive calls. Calls follow the shape of the dose curve; as a rule, active = well fitted cell-killing curve with a large enough effect in the repeat runs; inconclusive = weak or mixed curves; inactive = flat fitted curve, though single readings scatter.
# Test: qHTS assay to identify small molecule antagonists of the estrogen receptor beta (ER-beta) signaling pathway - cell viability counter screen (AID 1259382);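 also: HEK293T cells carrying ER-beta-UAS-bla reporter stimulated with estradiol; nearly all actives have a fitted effect of over 55% in size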
# Settings: ER-beta-UAS-bla HEK293T viability, CellTiter-Glo luminescence, 16 h; series mostly up to 92.4 µM; activity change, negative = cytotoxicity: at the top concentration
# How it was run: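 Cytotoxicity was measured in the same wells by CellTiter-Glo luminescence after 30 min at room temperature. Cells were ER-beta-bla HEK293T in charcoal-stripped serum, given compound together with 1 nM E2 and incubated 16 h at 37C.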
# % is scaled to controls: 0 for no effect and ±100 for the full control effect.
row,SMILES,"activity change, negative = cytotoxicity"
1,COc1cc2c(cc1OC)CN(C(=O)[C@H](C)N[C@@H](CCc1ccccc1)C(=O)O)[C@H](C(=O)O)C2,-0.489% [at 42.5 µM] (inactive)
2,O=C(Cn1ccnc1[N+](=O)[O-])NCc1ccccc1,14.7% [at 42.5 µM] (inactive)
3,COC(=O)/C=C\C(=O)O,8.07% (inactive)
4,CCCCOC(=O)C(C)O (configuration not stated),0.998% (inactive)
5,N#CCC(=O)NN,5.02% [at 42.5 µM] (inactive)
6,Cc1cc(C)c(C(=O)O)c(C)c1,-1.57% (inactive)
7,CCOc1cccc(N)c1,-0.0905% (inactive)
8,O=C(CCCl)NCCc1ccccc1,5.48% [at 42.5 µM] (inactive)
9,CC(=O)C1C(=O)C=C(C)OC1=O (configuration not stated),14.2% (inactive)
10,CCOc1ccccc1OCC1CNCCO1 (configuration not stated),-0.522% [at 42.5 µM] (inactive)
11,CC1(C)O[C@H]2CC(=O)OC[C@]23[C@H]2CC[C@@]4(C)[C@H](c5ccoc5)OC(=O)[C@H]5O[C@]54[C@]2(C)C(=O)C[C@@H]13,8.11% [at 42.5 µM] (inactive)
12,CCO[Si](CC)(OCC)OCC,2.61% (inactive)
13,CC(=O)CCc1ccc(OC(C)=O)cc1,15.7% (inactive)
14,CCCCCCC1(C)CCC(=O)O1 (configuration not stated),5.13% (inactive)
15,O=C(O)[C@H](O)c1ccccc1,13% [at 42.5 µM] (inactive)
16,C=CC/C=C/C,1.23% (inactive)
17,CCC(C)C(=O)OCCc1ccccc1 (configuration not stated),2.88% (inactive)
18,COP(=O)(O)OP(=O)(O)OC,-0.438% (inactive)
19,O=C(O)c1cc2ccccc2nc1C(=O)O,-4.62% (inactive)

row,SMILES,"activity change, negative = cytotoxicity"
1,COc1cc(/C=C/C(N)=O)cc(OC)c1OC,11.8% [at 42.5 µM] (inactive)
2,COC(=O)c1cc(Cl)cc(Cl)c1,1.18% (inactive)
3,O=C1c2ccccc2C(=O)c2cc(Cl)ccc21,1.86% [at 8.39 µM] (inactive)
4,CO[C@@]1(NC(=O)Cc2cccs2)C(=O)N2C(C(=O)O)=C(COC(N)=O)CS[C@@H]21,8.13% [at 42.5 µM] (inactive)
5,C[C@H]1[C@@H](c2ccccc2)NC(=O)N1C,-10% (inactive)
6,CC/C=C\CCOC(=O)c1ccccc1O,0.0461% (inactive)
7,Cc1ccccc1C(N)=O,-4.8% (inactive)
8,OC1OCCOC1O (configuration not stated),13.1% (inactive)
9,C/C=C(\C)C(C)=O,-1.42% (inactive)
10,COC(=O)c1ccccc1C(=O)O,0.0313% (inactive)
11,CC(C)c1ccc(C=O)cc1,5.94% (inactive)
12,CCC/C=C(\C=O)CC,0.171% (inactive)
13,CSc1cnccn1,6.48% (inactive)
14,CCOC(=O)CC1(C)OCC(C)O1 (configuration not stated),0.968% (inactive)
15,CC(=O)CC(=O)OC(C)(C)C,5.51% (inactive)
16,Cc1c(NC(=O)c2cccnc2)c(=O)n(-c2ccccc2)n1C,2.07% [at 42.5 µM] (inactive)
17,c1ccc(-c2nn[nH]n2)cc1,0.692% (inactive)
18,CCCCCCCCCCOC(C)=O,0.196% (inactive)
